Among all 360,000 compounds or so, about 10,000 (2.8%) were called active. Not shown: some 4% with an inconclusive outcome. The full list was thinned out, with actives kept by preference. Values without a mark were called inactive. Calls come from the whole dose curve; as a rule, active = well fitted inhibition curve with a large enough effect; inconclusive = small, poorly fitted or top-dose-only effect; inactive = flat fitted curve, though single readings scatter.
What follows are compounds tested against Serine/threonine-protein kinase PLK1 (Homo sapiens) (UniProt P53350) (assay: qHTS for Inhibitors of PLK1-PDB (polo-like kinase 1 - polo-box domain): Primary Screen). Settings: Plk1 PBD binding of FITC phosphopeptide, fluorescence polarization.
Chain of Serine/threonine-protein kinase PLK1 (Homo sapiens) (P53350 whole entry, looked up, the tested form may be a part): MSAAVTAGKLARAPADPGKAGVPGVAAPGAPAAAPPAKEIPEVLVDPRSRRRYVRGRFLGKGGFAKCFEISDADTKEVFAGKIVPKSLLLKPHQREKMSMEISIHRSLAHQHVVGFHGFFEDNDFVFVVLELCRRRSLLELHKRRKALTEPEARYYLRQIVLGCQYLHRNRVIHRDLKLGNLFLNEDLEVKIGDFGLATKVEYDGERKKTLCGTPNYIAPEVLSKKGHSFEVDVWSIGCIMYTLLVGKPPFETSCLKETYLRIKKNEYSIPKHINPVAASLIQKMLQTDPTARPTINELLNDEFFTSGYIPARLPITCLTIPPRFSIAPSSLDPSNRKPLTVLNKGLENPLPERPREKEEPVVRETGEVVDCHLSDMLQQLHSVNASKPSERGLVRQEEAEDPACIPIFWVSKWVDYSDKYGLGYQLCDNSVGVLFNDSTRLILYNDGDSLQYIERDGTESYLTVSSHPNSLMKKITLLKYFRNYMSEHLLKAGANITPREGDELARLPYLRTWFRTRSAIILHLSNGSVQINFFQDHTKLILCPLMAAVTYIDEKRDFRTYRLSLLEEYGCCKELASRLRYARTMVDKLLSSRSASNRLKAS
% is set by controls: 0 for no effect and ±100 for the full control effect; potency is the fitted concentration of half-maximal effect.
Note: nearly all actives have a fitted effect of over 65% in size.
Throughout, for max response, negative = inhibition: series mostly up to about 57 µM.

Row | Structure (SMILES) | max response, negative = inhibition [%] | Potency
1 | COc1cc(C(=O)N2CCOC23CCN(Cc2ccccc2)CC3)cc(OC)c1OC | 1.8 | 
2 | COc1cccc(CNC(=O)CN(C)S(=O)(=O)c2ccc3c(c2)c(=O)n(C)c(=O)n3C)c1 | -6.18 | 
3 | NC1=CC(=O)C(=O)c2cccnc21 | -7.35 | 
4 | CCc1noc(C)c1C(=O)OCC(=O)c1ccc(NC(=O)CC(C)C)cc1 | -8.24 | 
5 | Cn1nnnc1-c1cc(Cl)cc(Cl)c1 |  | 26.7 µM (active)
6 | C[C@H](NC(=O)CC[C@H]1O[C@@H](n2ccc(=O)[nH]c2=O)[C@H](O)[C@@H]1O)c1cccc2ccccc12 | -3.83 | 
7 | Cc1ccc(S(=O)(=O)N2CCN(CC(=O)N/N=C/c3ccc(Br)s3)CC2)cc1 | -1.96 | 
8 | Cc1ccc(S(=O)(=O)N2C[C@]3(O)C[C@@H]4C(=O)N(c5ccccc5)C(=O)[C@@H]4C[C@]3(OC(=O)NC3CC3)C2)cc1 | -20.4 | 
9 | CC(=O)Nc1cccc(-c2ccnc3c2CC(C)(C(=O)NCc2ccccc2)O3)c1 (stereo not drawn) | 0.623 | 
10 | C[C@H](CO)N1C[C@H](C)[C@@H](CN(C)C(=O)C2CCCCC2)OCc2cnnn2CCCC1=O | -18.4 | 
11 | O=C(C[C@H]1C[C@H]2c3cc(NS(=O)(=O)c4ccc(F)cc4)ccc3O[C@H]2[C@H](CO)O1)NCc1cc(F)ccc1F | -5.98 | 
12 | COc1ccc(C(=O)NCC2CCCO2)cc1S(=O)(=O)NCc1ccc(Cl)cc1 (stereo not drawn) | -11.7 | 
13 | Cc1cccc(C)c1NC(=S)N1CCCCCC1 | -6.23 | 
14 | CCOC(=O)c1c(NC(=S)NC(=O)/C=C/c2cccs2)sc(C)c1C | -3.87 | 
15 | O=C(Nc1ccc(N2CCCC2=O)cc1)c1cncc(Br)c1 | 6.3 | 
16 | CCOC(=O)c1c(NC(=O)C(C)Sc2c[nH]c3ccccc23)sc2c1CCC2 (stereo not drawn) | -20.8 | 
17 | C[C@H](CO)N1C[C@H](C)[C@@H](CN(C)C(=O)c2cnccn2)Oc2ncc(Br)cc2C1=O | -5.95 | 
18 | CC(C)(C)c1ccc(C(CC(=O)O)NS(=O)(=O)Cc2ccccc2)cc1 (stereo not drawn) | -2.95 | 
19 | CC(=NNC(N)=O)C1CC2CCC1CC2 (stereo not drawn) | -7.72 | 
20 | CCCCCC(O)(CCN1CCCCC1)c1ccccc1 (stereo not drawn) | -0.139 | 
21 | CCCC(=O)N1CCC1(C)C(=O)NS(=O)(=O)c1ccc(Cl)cc1 (stereo not drawn) | -0.638 | 
22 | OCCN1CCN(c2ncnc3c2ncn3[C@H]2CN(Cc3ccco3)C[C@@H](CO)O2)CC1 | -11.1 | 

Row | Structure (SMILES) | max response, negative = inhibition [%] | Potency
23 | COc1cc(C(=O)NCc2ccncc2)cc(Br)c1OCc1ccccc1 | -15.6 | 
24 | NS(=O)(=O)c1ccc(CNC(=O)c2cccc(Oc3ccccc3)c2)cc1 | -1.88 | 
25 | CC(=O)N1CC[n+]2c(-c3ccc([N+](=O)[O-])cc3)csc21 |  | 9.47 µM (active)
26 | CCOC1=C2CN(S(=O)(=O)c3ccc(C)cc3)[C@H](c3cccs3)C[C@H]2[C@H]2C(=O)N(c3ccccc3)C(=O)[C@H]2C1 | -0.0091 | 
27 | CN(C)C(=O)c1cccc(-c2cnc3c(NC=O)cc(-c4ccc(C(=O)N5CCOCC5)cc4)cn23)c1 | -14.7 | 
28 | Cc1ccc(-n2nc3c(=O)n(C(C)C(=O)NCc4ccc5c(c4)OCO5)nc(C)c3c2C)cc1 (stereo not drawn) | -18.3 | 
29 | CC(C)CCOc1ccc(C(=O)Nc2cc(S(=O)(=O)N3CCOCC3)ccc2N2CCOCC2)cc1 | -15.2 | 
30 | Cc1ccc(-n2c(SCC(=O)Nc3ccc4c(c3)OCO4)nnc2-c2ccccn2)cc1 | -3.49 | 
31 | CC1=C(C(=O)N2CCOCC2)CC(CC(=O)NCCN2CCOCC2)C(=O)N1CCC1=CCCCC1 (stereo not drawn) | 1.89 | 
32 | O=C(COC(=O)Cc1ccc(Cl)cc1Cl)NCc1ccco1 | -7.73 | 
33 | O=C(NNC(=S)Nc1ccc(Br)cc1Cl)c1ccco1 | -12.7 | 
34 | CCC(=O)Nc1sc(C(=O)N2CCCCC2)c(C)c1C#N | 0.524 | 
35 | CCOc1ccc(NC(=O)C(C)N2C(=O)c3ccccc3C2=O)cc1 (stereo not drawn) | -11.1 | 
36 | S=c1ccc2ccccc2[nH]1 |  | 10.6 µM (active)
37 | O=C1CCC(C(=O)OCC(=O)Nc2ccc(OC(F)F)cc2)=NN1 | -4.05 | 
38 | O=S1(=O)CC(N2CCN(Cc3ccccc3F)CC2)CN1Cc1cn(Cc2ccccc2)nn1 (stereo not drawn) | 0.233 | 
39 | COc1ccc(-c2[nH]nc3c2C(c2ccncc2)C(C#N)=C(N)O3)cc1 (stereo not drawn) | -28.1 | 
40 | COc1cccc(C(NC(C)=O)c2nc(-c3ccccc3OC)cs2)c1 (stereo not drawn) | -10 | 
41 | CCC(c1nc2ccccc2[nH]1)n1c(=O)c(-c2cccs2)nc2ccccc21 (stereo not drawn) | 7.42 | 
42 | CC1=C(C(=O)N(C(C)C)C(C)C)CC(CC(=O)NCC2CCCCC2)C(=O)N1Cc1ccccc1 (stereo not drawn) | -4.13 | 
43 | O=C(c1ccc(N2CCCC2=O)cc1)N1CCN(c2ccc(C(F)(F)F)cc2[N+](=O)[O-])CC1 | -12.4 | 
44 | CN(C)CCN1CCN(c2cc(-c3cccc(Cl)c3)nc3ccnn23)CC1 | -12.4 | 

Row | Structure (SMILES) | max response, negative = inhibition [%] | Potency
45 | COC(=O)c1ccc(CN2C(=O)C(Cc3ccccc3)ON=C2c2ncccc2C)o1 (stereo not drawn) | 5.05 | 
46 | CCCCOC(=O)CNc1nnc(SCC(=O)OCC)[nH]c1=O |  | 13.4 µM (active)
47 | OCC[C@H]1C[C@@H](O)[C@H](O)[C@@]2(OCCc3ccccc32)O1 |  | 21.2 µM (active)
48 | CC1(C(=O)Nc2ccc3c(c2)OCCO3)CSCC(=O)N1CCOc1ccccc1 (stereo not drawn) | 0.116 | 
49 | CCn1c(CNC(=O)c2ccccc2)nnc1SCC(=O)N1CCN(c2ccccc2)CC1 | -1.21 | 
50 | O=C(C(=O)N1CCC(c2ccccc2)CC1)c1ccccc1 | 3.91 | 
51 | Cc1ccc(OCc2nc(C#N)c(N3CCCC3)o2)cc1 |  | 5.32 µM (active)
52 | OC[C@@H]1CN(C2CCCC2)C[C@H](n2cnc3c(NC4CCC4)ncnc32)O1 | -3.48 | 
53 | O=C(CCN1CCN(c2ccccc2)CC1)NNC(=S)Nc1ccccc1 | 2.64 | 
54 | CCn1c(SCC(=O)c2ccc(Cl)s2)nnc1-c1cccs1 | -17.2 | 
55 | CCCNC(=O)C1(C)CCN1C(=O)C1(c2ccccc2)CC1 (stereo not drawn) | -4.48 | 
56 | CC(C)Oc1cc(F)ccc1-c1cc(C(=O)Nc2ccc(F)cc2)[nH]n1 | -4.13 | 
57 | CC(=O)C1=CCC(c2ccccc2)N(S(=O)(=O)c2ccc(C)cc2)C1 (stereo not drawn) | -15.4 | 
58 | COc1ccc(Br)c(Cn2c(C)c(C(=O)NCc3cccs3)sc2=O)c1 | 8.23 | 
59 | CCCCn1nnnc1C1(C)CCC(=O)N1Cc1ccc(OC)c(OC)c1 (stereo not drawn) | -1.18 | 
60 | CC1(C(=O)NS(=O)(=O)c2ccc(C#N)cc2)CCN1C(=O)CC1CCCC1 (stereo not drawn) | 1.71 | 
61 | COC(=O)c1ccc2nc(-c3cccc(Br)c3)c(Cc3ccc(OC)cc3C)n2c1 | -4.35 | 
62 | CC(=O)Nc1ccc(S(=O)(=O)Oc2ccc(Br)cc2C(=S)N2CCOCC2)cc1 | -17.8 | 
63 | Cc1ccc(NC(=O)C2CCCN2S(=O)(=O)c2cccc3cccnc23)c(C)c1 (stereo not drawn) | -3.33 | 
64 | CN1CCN(c2nc3c(c(=O)[nH]c(=O)n3C)n2Cc2cccc3ccccc23)CC1 | -17.6 | 
65 | CC(C)(C)c1ccc(C(=O)CSc2ncn[nH]2)cc1 |  | 20 µM (active)
66 | Cc1nc2ccc(NC(=O)c3cccc(S(=O)(=O)N4CCOCC4)c3)cc2s1 | -2.09 | 

Row | Structure (SMILES) | max response, negative = inhibition [%] | Potency
67 | COc1ccc(OC)c(Nc2nc(-c3ccc(O)c(O)c3)cs2)c1 |  | 29.9 µM (active)
68 | Nc1ccc(S(=O)(=O)Nc2nccc(/C=C/c3ccc(Br)s3)n2)cc1 |  | 9.47 µM (active)
69 | CN(C(=O)CN1CCN(c2cc(-c3ccc(OCc4ccccc4)cc3)ncn2)CC1)c1ccccc1 | 2.08 | 
70 | O=C(Nc1ccc(N2CCCCC2)cc1)c1cc(S(=O)(=O)N2CCOCC2)ccc1F | 1.97 | 
71 | Cc1ccc(C(=O)N2CCCCCC2)cc1Br |  | 26.7 µM (active)
72 | COc1cccc2sc(N(CCCN(C)C)C(=O)CCS(=O)(=O)c3ccccc3)nc12 |  | 10.6 µM (active)
73 | Cc1ccc(S(=O)(=O)N2[C@@H](c3ccc(Br)cc3)C(C(=O)O)=C[C@H]2CC2CCCC2)cc1 |  | 23.8 µM (active)
74 | O=C(O)CC/C(=C\c1cc2c(cc1Br)OCO2)c1nc2ccccc2s1 |  | 23.8 µM (active)
75 | Cc1ccc(N(C(=O)C(F)(F)F)C(C(=O)NC2CCCCC2)c2ccncc2)cc1C (stereo not drawn) |  | 11.9 µM (active)
76 | CC1=NN(C(=O)Cc2ccc(C)cc2)C(O)(c2cccnc2)C1 (stereo not drawn) |  | 23.8 µM (active)
77 | O=C(c1ccc(C(F)(F)F)cc1)C1CCCN(C(=O)c2csnn2)C1 (stereo not drawn) | 2.18 | 
78 | CCC(C)(C)NC(=O)C(c1ccc(OC)cc1)N(C(=O)CCC(=O)Nc1cc(C)on1)c1ccc(OC)cc1OC (stereo not drawn) | -9.49 | 
79 | O=C(Nc1ccc(Cl)cc1)c1csc([C@@H]2O[C@H](CO)[C@H](O)[C@H](O)[C@H]2O)n1 | 2.4 | 
80 | COC(=O)c1c(C)[nH]c(C)c1-c1ccc([N+](=O)[O-])cc1 | -17.8 | 
81 | CCOc1ccccc1NC(=O)CCS(=O)(=O)c1cccc2nsnc12 | 7.52 | 
82 | C[C@@H]1CN([C@H](C)CO)S(=O)(=O)c2ccc(C#CC3CCCCC3)cc2O[C@H]1CN(C)C(=O)Cc1ccncc1 | 8.88 | 
83 | C[C@H]1Cn2cnc(C(=O)N[C@@H](Cc3c[nH]c4ccccc34)C(=O)OC(C)(C)C)c2C(=O)N1 | -0.575 | 
84 | CCC1OC(C2CC2)CC2=C1C(=O)OC(C)(C)O2 (stereo not drawn) | -2.05 | 
85 | CC(C)c1nc(SCC(=O)Nc2cccc(C(=O)O)c2)c2c3c(sc2n1)CCCC3 |  | 42.3 µM (active)
86 | Cc1nccn1-c1ccc(NC(=O)[C@H]2O[C@@H](n3ccc(=O)[nH]c3=O)[C@H](O)[C@@H]2O)cc1 | 0.546 | 
87 | CN(C)C(=O)c1cccc(-c2cnc3c(NC=O)cc(-c4ccc(F)cc4)cn23)c1 | -19.5 | 
88 | CCCCCn1nnnc1-c1nc2cc3ccccc3cc2[nH]c1=O | -6.28 | 
